# According to PubChem BioAssay AID1578 (Sanford-Burnham Center for Chemical Genomics, 2009):
# The whole screen tested about 290,000 compounds, of which about 3,000 (1%) were called active. Only a selection was taken, and actives are over-represented in it overall. Values without a mark were called inactive. Rule as the data show it: active = inhibition mostly above about 36% (no sharp cut-off); inactive = mostly below about 34%.
# Assay: inhibition of NOD1-driven NF-kB reporter – cell-based, luminescence, uHTS, primary screen (AID 1578);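 also: HEK-293T reporter cells stimulated with the NOD1 agonist gamma-tri-DAP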
# Details: NOD1-driven NF-kB luciferase reporter cells, at 4 µM, stronger effect = higher value
row,Compound,inhibition
1,Cc1onc(-c2ccccc2)c1C(=O)N/N=C(\N)COc1ccc(Cl)cc1,-17.2%
2,Cc1ccc(COc2ccc(-c3nnco3)cc2)cc1,-12.2%
3,Cc1csc2c(NC3CCN(Cc4ccccc4)CC3)ncnc12,5%
4,COC(=O)c1ccc2c(=O)n(Cc3ccco3)c(SCC(=O)Nc3cc(C)on3)nc2c1,-44.8%
5,NCC(=O)c1cccc2ccc[n+]([O-])c12,-2.6%
6,CCNC(=S)Nc1cccc(F)c1C,-29.3%
7,CCN(C(=O)COc1ccccc1)c1nnc(-c2cccnc2)s1,-10.9%
8,C=C1C(=O)O[C@H]2[C@H]1[C@@H](O)CC(=C)[C@@H]1CC(=O)[C@@H](C)[C@H]21,9.7%
9,Cc1ccc(-c2nc(-c3ccccn3)no2)cc1Cl,71.4% (active)
10,c1ccc(-c2cc(-c3ccccc3)on2)cc1,-10%
11,COc1ccc(-c2nnc3n2N=C(C)CS3)cc1,8.4%
12,O=C(NCc1ccc2c(c1)OCO2)c1cc2ccccc2oc1=O,11.3%
13,CC(C)N1C/C(=C/c2cccnc2)C(=O)/C(=C/c2cccnc2)C1,49.5%
14,CN(C)CCNc1ncnc2ccccc12,-20.6%
15,CCOC(=O)N1CCC(Nc2c(Nc3cccc(CC)c3)c(=O)c2=O)CC1,18.1%
16,CCN(CC)C(=S)SC1CCCCN(C(=O)c2ccccc2)C1=O (configuration not stated),65.6% (active)
17,O=C(/C=C/c1ccccc1)Nc1ncn[nH]1,59.8% (active)
18,CN(CCCC(=O)N1CCCC(C(N)=O)C1)S(=O)(=O)c1ccc(F)cc1 (configuration not stated),-19.1%
19,COc1ccc(/C=N/NC(=O)CCC(=O)Nc2ccccc2)cc1OC,-8.6%
20,O=C(CSc1nc2ccccc2o1)Nc1nc2ccccc2s1,25.3%
21,CCC(C)C(NC(=O)C(CC(C)C)NC(=O)C(CO)NC(=O)C1CCC(=O)N1)C(=O)OC (configuration not stated),-36%
22,Brc1ccc2[nH]c3c(N4CCc5ccccc5C4)ncnc3c2c1,-5.4%
23,CN1c2ccsc2/C(=N/Nc2ccccc2)CS1(=O)=O,-41.3%

row,Compound,inhibition
1,COC(=O)C1CN(C(=O)COc2ccccc2)c2ccccc2O1 (configuration not stated),15.9%
2,CN(C)c1ccc(C2CC(=O)C=C(Nc3ccccc3N)C2)cc1 (configuration not stated),-11.3%
3,CCOC(=O)C1=C(C)N=c2s/c(=C\c3ccc(O)c([N+](=O)[O-])c3)c(=O)n2C1c1ccccc1OC (configuration not stated),8.4%
4,CC(C)OC(=O)CC(=O)CSc1nc2c(cc1C#N)CCCCCC2,-24.1%
5,CCOC(=O)c1[nH]ncc1CN1CCCC(C(=O)c2ccc(C(C)(C)C)cc2)C1 (configuration not stated),-29.3%
6,CCOc1cc(/C=N/NC(=O)C(=O)NCc2ccc3c(c2)OCO3)ccc1OCC(=O)N1CCOCC1,-4.3%
7,O=C(CCl)Nc1c[nH]c(=O)[nH]c1=O,-31.2%
8,O=C(C1COc2ccccc2O1)N1CCc2ccccc21 (configuration not stated),-44.3%
9,COc1cccc2c1C(=O)c1c(O)c3c(c(O)c1C2=O)C[C@@](O)(C(=O)CO)C[C@@H]3O[C@H]1C[C@H](N)[C@H](O)[C@H](C)O1,78.6% (active)
10,O=C(NCCCCc1ccccc1)Nc1ccc(F)cc1,-30.8%
11,Cc1ccccc1C(=O)c1c[nH]c(C(=O)NCc2cccs2)c1,2.5%
12,CC(=O)Nc1ccc(C(=O)c2ccccc2)cc1,-1%
13,COCCNC(=O)c1cc2cc3ccc(OC)cc3nc2o1,4.6%
14,COc1ccc(-c2nc3ccccn3c2NCc2ccc3c(c2)OCO3)cc1,-27.1%
15,CC(C)C(=O)OC/C(O)=C(\C#N)c1nc2ccccc2[nH]1,0.8%
16,Cc1ccc(-c2nc(C=Nc3ccc(O)cc3)c(O)o2)cc1,57.6% (active)
17,COc1ccc(OC)c(-n2nnnc2SCC(=O)N2CCN(C(=O)c3ccco3)CC2)c1,-16.1%
18,CC1CN(C(=O)CCC(=O)NCCCN2C(C)CCCC2C)c2ccccc2O1 (configuration not stated),26.4%
19,C=CCN(CC=C)C(=S)NC(=O)c1ccc(OC)c(Br)c1,30.4%
20,N=c1oc2ccc(Cl)cc2cc1C(=O)Nc1ccc(F)cc1,-7.8%
21,Cc1cc(C)nc(N(C#N)Cc2ccccc2C)n1,-6.3%
22,CC1(C)C2C/C(=N\O)C(C)(/[N+]([O-])=C/c3cccc([N+](=O)[O-])c3)CC21 (configuration not stated),62.4% (active)
23,Cc1cc(C)c(S(=O)(=O)N2CCOCC2)c(C)c1N(C)S(=O)(=O)c1ccccc1,-19.6%

row,Compound,inhibition
1,Cc1cc(/C=C2\SC(=O)N(C)C2=O)c(C)n1-c1ccc(O)cc1,0.7%
2,Cc1cc2cc(C)c(NCCNC(=O)c3ccccc3Cl)nc2cc1C,-21.1%
3,Cc1oc(-c2ccccc2Cl)nc1CS(=O)CC(=O)NCc1cccs1 (configuration not stated),-13.9%
4,Clc1ccccc1-c1ccc(CN2CCN(c3ccccc3)CC2)o1,7.9%
5,Cc1ccc(Nc2nnc(-c3ccc4c(c3)OCO4)o2)c(C)c1,-19.5%
6,Cc1cc(Cl)ccc1C(=O)C1CCCN(C(=O)c2cnn(C(C)C)c2)C1 (configuration not stated),-17.9%
7,COc1ccc(NC(=O)CCN2C(=O)c3cccc([N+](=O)[O-])c3C2=O)cc1,-11.3%
8,COc1cc(/C=C2/CC/C(=C/c3ccc(O)c(OC)c3)C2=O)ccc1O,20.8%
9,O=C(O)c1cccc(CN2C(=O)S/C(=C/c3cccc([N+](=O)[O-])c3)C2=O)c1,1.5%
10,CN(Cc1ccccc1)c1ncnc2ccc(Br)cc12,10.2%
11,COc1cc(OC)cc(-n2nnnc2SCC(=O)Nc2nc3c(s2)CCCC3)c1,-3.7%
12,O=C1c2ccccc2C(=O)c2c1ccc1c(=O)n(-c3ccccc3)[nH]c21,8.9%
13,Cc1oc2ccc(O)c(CN3CCOCC3)c2c1C(=O)c1ccc(Cl)cc1,27.5%
14,COc1ccc(NC(=O)CS(=O)(=O)c2ccc(F)cc2)cc1,-5.8%
15,O=C(O)c1ccc(Nc2nc3ccccc3nc2NS(=O)(=O)c2cccs2)cc1,-3.1%
16,Nc1nnnn1/N=C/C(Br)=C/c1ccccc1,95.9% (active)
17,O=C(N/N=C/C=C\c1ccccc1[N+](=O)[O-])c1ccncc1,-7.4%
18,O=C(O)c1cccc(Oc2ccc([N+](=O)[O-])cc2)c1,-8.3%
19,Cc1c(O)ccc2c(=O)c(Oc3ccccc3)coc12,-2.7%
20,FC(F)(F)c1cc(-c2ccccc2)nc(N2CCCCC2)n1,8.3%
21,CCOC(=O)c1nc2sc(C)c(C)c2c(=O)[nH]1,4.3%
22,O=C(O)c1cccc(N/N=C/c2ccc(-c3ccccc3)cc2)c1,3.6%
23,COc1ccc(NC(=O)Nc2nnc(-c3cccs3)s2)cc1,-3%

row,Compound,inhibition
1,CC(=O)OC(C(=O)NC1CCCCC1)c1ccc(Cl)c(Cl)c1 (configuration not stated),-34.6%
2,COc1cccc(C=Nc2cccnc2)c1O,-7.3%
3,O=C(CN1CCCCC1)Nc1ccc(N2CCCCCC2)cc1,-21%
4,O=C(CN1CCCN(S(=O)(=O)c2ccc(F)cc2)CC1)Nc1c(Cl)cccc1Cl,-4.7%
5,CCOC(=O)N1CCN(CC(O)COc2c(C)cccc2C)CC1 (configuration not stated),24.9%
6,Oc1c(Br)cc(Br)cc1C=NCc1ccccc1,-5.4%
7,CCOc1cc2c3c(c1)C(C)CC(C)(C)N3C(=O)C2=O (configuration not stated),-0.3%
8,CC1=C(C(=O)N(C)C)C(c2cccc(Cl)c2)NC(=O)N1 (configuration not stated),-23.2%
9,Cc1ccc(C(=O)OCC(=O)c2c(N)n(C)c(=O)n(C)c2=O)cc1S(=O)(=O)N1CCCCC1,-7.4%
10,Cc1oc(S(=O)(=O)N2CCOCC2)cc1C(=O)Nc1ccc(Cl)cc1,0.4%
11,COC(=O)c1cc(OC)c(OC)cc1NC(=O)Cc1ccccc1[N+](=O)[O-],53.2%
12,COc1ccc(N(C(=O)Cn2nnc(-c3ccc(F)cc3)n2)C(C)C(=O)NC2CCCC2)cc1OC (configuration not stated),10.1%
13,CC(NC(=O)Cn1nc(C(=O)O)c2ccccc2c1=O)C12CC3CC(CC(C3)C1)C2 (configuration not stated),-19.8%
14,CCCCNC(=S)N(C)/N=C/c1ccc(F)cc1,100% (active)
15,Cc1oc(-c2ccccc2Cl)nc1CSCC(=O)N1CCCC1,25.8%
16,N#Cc1c(N)nc(Sc2ccc(Cl)cc2)c(C#N)c1-c1ccccc1Cl,83.1% (active)
17,CC(=O)N(c1ccc(Cl)cc1)c1cn(C(C)=O)c2ccccc12,-16.5%
18,COc1ccc(CNC(=O)CCC(=O)N2CC(C)Oc3ccccc32)cc1 (configuration not stated),-16.3%
19,O=C(Nc1ccc(S(=O)(=O)N2CCCCCC2)cc1)c1ccc(Br)o1,26.1%
20,C#CCSc1ncc(S(=O)(=O)c2ccccc2)c(=O)[nH]1,7.6%
21,O=C(CCl)Nc1cccc(S(=O)(=O)NC2=NCCC2)c1,64.9% (active)
22,O=C(O)c1ccc(COc2ccc(CO)cc2Cl)cc1,-26.3%
23,Fc1ccc(-c2cnn3c(-c4cccs4)ccnc23)cc1,-29%
